Values joined by “and” are separate entries in the source; they are usually repeats but may differ in a detail not shown here. Identical values can stand only once. The campaign covered roughly 5,500 compounds. About 2,000 (36%) were called active. Inconclusive results (about 18%) are left out. Cut-off read from the data, not from the text of the source: active = normalized growth mostly below about 0.91 (no sharp cut-off); inconclusive = no clear call, values can overlap the other calls; inactive = mostly above about 0.92. The list shows a part of the results.
Test: chemical genetic growth profiling, strain panel (AID 1159580);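 note: tested at 20 µM; growth read once vehicle control cultures reached saturation at 30 °C; 1 = growth at the plate median or of vehicle wells; lower values mean less growth of the strain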
Settings: growth OD

Measured: normalized growth

COc1cc(OC)c2c(=O)cc(-c3ccccc3)oc2c1
0.51 (active) and 0.918 (inactive): S. cerevisiae deletion strains, locus YJL095W, strain BCK1, stronger effect = lower value
active: S. cerevisiae deletion strains, locus YDL074C, strain BRE1, stronger effect = lower value 0.764 | S. cerevisiae deletion strains, locus YDL134C, strain PPH21, stronger effect = lower value 0.886 | S. cerevisiae deletion strains, locus YDL192W, strain arf1, stronger effect = lower value 0.914 | S. cerevisiae deletion strains, locus YDR162C, strain NBP2, stronger effect = lower value 0.752 | S. cerevisiae deletion strains, locus YDR318W, strain mcm21, stronger effect = lower value 0.868 | S. cerevisiae deletion strains, locus YDR502C, strain sam2, stronger effect = lower value 0.907 | S. cerevisiae deletion strains, locus YER167W, strain BCK2, stronger effect = lower value 0.899 | S. cerevisiae deletion strains, locus YGL086W, strain mad1, stronger effect = lower value 0.924 | S. cerevisiae deletion strains, locus YGL248W, strain PDE1, stronger effect = lower value 0.866 | S. cerevisiae deletion strains, locus YGR078C, strain PAC10, stronger effect = lower value 0.805 | S. cerevisiae deletion strains, locus YGR135W, strain pre9, stronger effect = lower value 0.819 | S. cerevisiae deletion strains, locus YGR229C, strain SMI1, stronger effect = lower value 0.664 | S. cerevisiae deletion strains, locus YHR079C, strain IRE1 (second series), stronger effect = lower value 0.895 | S. cerevisiae deletion strains, locus YKR001C, strain vps1, stronger effect = lower value 0.839 | S. cerevisiae deletion strains, locus YLR039C, strain RIC1, stronger effect = lower value 0.644 | S. cerevisiae deletion strains, locus YLR268W, strain sec22, stronger effect = lower value 0.877 | S. cerevisiae deletion strains, locus YLR342W, strain FKS1 (second series), stronger effect = lower value 0.71 | S. cerevisiae deletion strains, locus YLR418C, strain cdc73, stronger effect = lower value 0.685 | S. cerevisiae deletion strains, locus YML032C, strain rad52, stronger effect = lower value 0.757 | S. cerevisiae deletion strains, locus YMR223W, strain ubp8, stronger effect = lower value 0.875 | S. cerevisiae deletion strains, locus YMR263W, strain SAP30, stronger effect = lower value 0.871 | S. cerevisiae deletion strains, locus YNL233W, strain BNI4, stronger effect = lower value 0.846 | S. cerevisiae deletion strains, locus YNL307C, strain MCK1, stronger effect = lower value 0.533 | S. cerevisiae deletion strains, locus YNR052C, strain pop2, stronger effect = lower value 0.902 | S. cerevisiae deletion strains, locus YOL006C, strain TOP1, stronger effect = lower value 0.472 | S. cerevisiae deletion strains, locus YOR184W, strain ser1, stronger effect = lower value 0.792 | S. cerevisiae deletion strains, locus YPR163C, strain tif3, stronger effect = lower value 0.785 | S. cerevisiae deletion strains, strain wtn01, stronger effect = lower value 0.868
0.718 (active) and 0.911 (inactive): S. cerevisiae deletion strains, locus YHR030C, strain SLT2, stronger effect = lower value
inactive: S. cerevisiae deletion strains, locus YAL013W, strain DEP1, stronger effect = lower value 0.912 | S. cerevisiae deletion strains, locus YBR021W, strain FUR4, stronger effect = lower value 0.978 | S. cerevisiae deletion strains, locus YBR229C, strain ROT2, stronger effect = lower value 0.949 | S. cerevisiae deletion strains, locus YCL029C, strain bik1, stronger effect = lower value 0.957 | S. cerevisiae deletion strains, locus YDL035C, strain GPR1, stronger effect = lower value 0.864 | S. cerevisiae deletion strains, locus YDL101C, strain DUN1, stronger effect = lower value 0.925 | S. cerevisiae deletion strains, locus YDL185W, strain tfp1, stronger effect = lower value 0.951 | S. cerevisiae deletion strains, locus YDR101C, strain arx1, stronger effect = lower value 0.936 | S. cerevisiae deletion strains, locus YDR150W, strain NUM1, stronger effect = lower value 0.949 | S. cerevisiae deletion strains, locus YDR388W, stronger effect = lower value 0.951 | S. cerevisiae deletion strains, locus YEL061C, strain CIN8, stronger effect = lower value 0.941 | S. cerevisiae deletion strains, locus YER110C, stronger effect = lower value 0.914 | S. cerevisiae deletion strains, locus YER155C, strain BEM2, stronger effect = lower value 0.951 | S. cerevisiae deletion strains, locus YGL078C, strain dbp3, stronger effect = lower value 0.961 | S. cerevisiae deletion strains, locus YGR252W, strain gcn5, stronger effect = lower value 0.793 | S. cerevisiae deletion strains, locus YHR079C, strain IRE1, stronger effect = lower value 0.925 | S. cerevisiae deletion strains, locus YHR094C, strain hxt1, stronger effect = lower value 0.96 | S. cerevisiae deletion strains, locus YHR129C, strain ARP1, stronger effect = lower value 0.934 | S. cerevisiae deletion strains, locus YHR200W, strain rpn10, stronger effect = lower value 0.929 | S. cerevisiae deletion strains, locus YIL066C, strain RNR3, stronger effect = lower value 0.912 | S. cerevisiae deletion strains, locus YIL073C, strain SPO22, stronger effect = lower value 0.844 | S. cerevisiae deletion strains, locus YIL125W, strain kgd1, stronger effect = lower value 0.975 | S. cerevisiae deletion strains, locus YIR030C, strain dcg1, stronger effect = lower value 0.95 | S. cerevisiae deletion strains, locus YJL134W, strain LCB3, stronger effect = lower value 0.948 | S. cerevisiae deletion strains, locus YJL168C, strain set2, stronger effect = lower value 0.944 | S. cerevisiae deletion strains, locus YJL187C, strain SWE1 (second series), stronger effect = lower value 0.879 | S. cerevisiae deletion strains, locus YJR043C, strain POL32, stronger effect = lower value 0.894 | S. cerevisiae deletion strains, locus YJR066W, strain TOR1, stronger effect = lower value 0.872 | S. cerevisiae deletion strains, locus YJR075W, strain HOC1, stronger effect = lower value 0.884 | S. cerevisiae deletion strains, locus YKL009W, strain mrt4, stronger effect = lower value 0.906 | S. cerevisiae deletion strains, locus YKL068W, stronger effect = lower value 0.967 | S. cerevisiae deletion strains, locus YKL085W, strain MDH1 (second series), stronger effect = lower value 0.963 | S. cerevisiae deletion strains, locus YKL085W, strain MDH1, stronger effect = lower value 0.963 | S. cerevisiae deletion strains, locus YKL190W, strain CNB1, stronger effect = lower value 0.948 | S. cerevisiae deletion strains, locus YLR058C, strain SHM2, stronger effect = lower value 0.913 | S. cerevisiae deletion strains, locus YLR102C, strain apc9, stronger effect = lower value 0.958 | S. cerevisiae deletion strains, locus YLR113W, strain HOG1, stronger effect = lower value 0.952 | S. cerevisiae deletion strains, locus YLR262C, strain YPT6, stronger effect = lower value 0.652 | S. cerevisiae deletion strains, locus YLR330W, strain CHS5, stronger effect = lower value 0.929 | S. cerevisiae deletion strains, locus YLR371W, strain rom2, stronger effect = lower value 0.959 | S. cerevisiae deletion strains, locus YML016C, strain PPZ1, stronger effect = lower value 0.929 | S. cerevisiae deletion strains, locus YML124C, strain tub3, stronger effect = lower value 0.952 | S. cerevisiae deletion strains, locus YMR078C, strain ctf18, stronger effect = lower value 0.912 | S. cerevisiae deletion strains, locus YMR307W, strain GAS1, stronger effect = lower value 0.625 | S. cerevisiae deletion strains, locus YNL067W, strain RPL9B, stronger effect = lower value 0.889 | S. cerevisiae deletion strains, locus YNL128W, strain TEP1, stronger effect = lower value 0.939 | S. cerevisiae deletion strains, locus YNL153C, strain GIM3, stronger effect = lower value 0.924 | S. cerevisiae deletion strains, locus YNL183C, strain NPR1, stronger effect = lower value 0.88 | S. cerevisiae deletion strains, locus YNL250W, strain rad50, stronger effect = lower value 0.923 | S. cerevisiae deletion strains, locus YNL271C, strain bni1, stronger effect = lower value 0.943 | S. cerevisiae deletion strains, locus YNL298W, strain CLA4, stronger effect = lower value 0.941 | S. cerevisiae deletion strains, locus YNL322C, strain KRE1, stronger effect = lower value 0.946 | S. cerevisiae deletion strains, locus YOL012C, strain htz1 0.858 | S. cerevisiae deletion strains, locus YOL147C, strain pex11, stronger effect = lower value 0.944 | S. cerevisiae deletion strains, locus YOR061W, strain CKA2, stronger effect = lower value 0.941 | S. cerevisiae deletion strains, locus YOR069W, strain VPS5, stronger effect = lower value 0.95 | S. cerevisiae deletion strains, locus YOR136W, strain idh2, stronger effect = lower value 0.965 | S. cerevisiae deletion strains, locus YOR144C, strain elg1, stronger effect = lower value 0.949 | S. cerevisiae deletion strains, locus YOR231W, strain MKK1, stronger effect = lower value 0.925 | S. cerevisiae deletion strains, locus YOR316C, strain cot1, stronger effect = lower value 0.943 | S. cerevisiae deletion strains, locus YPL055C, strain LGE1, stronger effect = lower value 0.83 | S. cerevisiae deletion strains, locus YPL241C, strain CIN2, stronger effect = lower value 0.946 | S. cerevisiae deletion strains, locus YPL256C, strain CLN2, stronger effect = lower value 0.911 | S. cerevisiae deletion strains, locus YPR119W, strain clb2, stronger effect = lower value 0.945 | S. cerevisiae deletion strains, locus YPR141C, strain kar3, stronger effect = lower value 0.967 | S. cerevisiae deletion strains, locus YPR167C, strain met16, stronger effect = lower value 0.951 | S. cerevisiae strains, strain wild type, stronger effect = lower value 0.905

Reference: PubChem BioAssay AID1159580 (chemical genetic matrix, 2015)
